# Sampled rows, rich in hits. Any-hit rate of the full collection: about 3.1%.
# A549 tox: kills or reduces viability of A549 cells in Nrf2 counter-screen | A549 ARE-Fluc cells, CellTiter-Fluor viability, 18-24 h | Potency, µM (doses to about 46 µM), most hits filed as inhibitors | 390,000 compounds, 0.16% hits
#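 A549 ARE_Fluc cells in 5% FBS OPTI-MEM were exposed to compounds in concentration-response for 18-24 h at 37 deg C. Viability was read by CellTiter-Fluor fluorescence (Ex 405/Em 525) after 30 min, before the luciferase read.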
# IDH1 R132H inh: inhibitors of human mutant IDH1 R132H; 390,000 compounds, 0.093% hits; Potency, µM (titrated, usually from 76.6 µM), usual class: inhibitors; O75874; IDH1-R132H enzyme, NADPH consumption, diaphorase/resazurin fluorescence; further: nearly all actives have a fitted effect of over 65% in size
# Target sequence (O75874 whole entry R132H, stated change not applied): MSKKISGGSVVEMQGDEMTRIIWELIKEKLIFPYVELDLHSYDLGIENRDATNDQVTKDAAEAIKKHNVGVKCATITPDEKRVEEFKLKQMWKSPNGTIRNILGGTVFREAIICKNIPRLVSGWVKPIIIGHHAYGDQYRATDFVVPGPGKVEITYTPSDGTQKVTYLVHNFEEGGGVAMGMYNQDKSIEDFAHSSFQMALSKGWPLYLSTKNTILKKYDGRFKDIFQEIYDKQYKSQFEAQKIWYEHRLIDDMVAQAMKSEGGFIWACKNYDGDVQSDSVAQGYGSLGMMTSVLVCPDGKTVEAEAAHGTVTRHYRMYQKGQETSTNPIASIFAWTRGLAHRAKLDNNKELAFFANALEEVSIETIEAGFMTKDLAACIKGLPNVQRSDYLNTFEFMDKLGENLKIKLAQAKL
#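 IDH1-R132H (0.5 ug/mL) preincubated 30 min with compound, then NADPH (0.016 mM) and alpha-KG (2 mM) added; 80 min at RT, pH 7.5. Remaining NADPH coupled via diaphorase/resazurin to fluorescence (540/590 nm); concentration-response curves normalized to no-enzyme control.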
# rTrxR1 inhibitor: blocks rat thioredoxin reductase 1; 390,000 compounds, 1% hits; recombinant rTrxR1, NADPH fluorescence consumption, selenite substrate; O89049; Potency, µM (highest dose often 114 µM), hits mostly inhibitors; further: nearly all actives have a fitted effect of over 65% in size
#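 Rat TrxR1 (90 nM in the dispensed reagent) was pre-reduced with 400 uM NADPH for 5 min at room temperature, then incubated with compound for 15 min. After 400 uM selenite was added, NADPH fluorescence (Ex 340/Em 450 nm) was followed for 8 min.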
# Nrf2 block: Nrf2 pathway inhibition | A549 ARE-Fluc reporter, luciferase luminescence, 18-24 h | Potency, µM (series often up to 46 µM), actives largely listed as inhibitors | 360,000 compounds, 2.1% hits | AID 504444; further: nearly all actives have a fitted effect of over 60% in size
#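 Two sequential reads on A549 ARE_Fluc cells exposed to compound for 18-24 h: a CellTiter-Fluor fluorescence read for viability, then a luciferase luminescence read for Nrf2/ARE activity.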
# TrxR1 substrate: is turned over as a substrate by rat TrxR1; O89049; purified TrxR1 substrate turnover, NADPH consumption readout; Potency, µM (titrated, usually from 114 µM); 390,000 compounds, 0.01% hits; further: nearly all actives have a fitted effect of over 50% in size
#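 Rat TrxR1, dispensed at 90 nM, was prereduced with 400 uM NADPH (final) for 5 min at ~22 deg C, then incubated with compound 15 min before 400 uM selenite. A first-read NADPH fluorescence drop versus no-compound background flagged substrates.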
# Mito fusion yeast: mitochondrial division inhibition or fusion activation. S. cerevisiae fusion-defective mutant growth rescue, CellTiterGlo 48 h. Potency, µM (titrated, usually from 46.1 µM), most hits filed as activators. 320,000 compounds, 0.23% hits. AID 485298; further: nearly all actives have a fitted effect of over 45% in size
#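 Temperature-sensitive fusion-defective S. cerevisiae (e.g. fzo1-1, mgm1-5) were grown with compound in YPEG medium (3% ethanol, 3% glycerol) for 48 hours at 37C. Growth rescue was measured as viability by CellTiterGlo luminescence after 10 minutes at ambient.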
# Numbers stand for hits; 0 = inactive; ? = inconclusive; - = not tested or not shown. The call rests on the fitted dose curve; in most records, active means well fitted curve in the direction sought with a large enough effect; inconclusive means small, poorly fitted or top-dose-only effect, or another doubt; inactive means no such curve, though single readings can be large; an effect the other way counts as inactive or inconclusive.
SMILES,A549 tox,IDH1 R132H inh,rTrxR1 inhibitor,Nrf2 block,TrxR1 substrate,Mito fusion yeast
Cc1ccc(CNC(=O)Cn2ccc3cc(S(=O)(=O)N4CCCCCC4)ccc32)cc1,?,0,0,15µM,0,0
COC(=O)c1c(C)oc2ccc(N(C(=O)Oc3ccccc3)S(=O)(=O)c3ccc(Cl)c([N+](=O)[O-])c3)cc12,0,0,?,0,0,0
COc1ccc(CNC(=O)C2CCCN(S(=O)(=O)c3ccc4c(c3)CCCN4C(C)=O)C2)cc1 (centres undefined),0,0,0,20.6µM,0,0
O=C1CCC2=C1C1(CCCC1)N=C(Nc1nc3ccccc3o1)N2,0,-,-,?,-,-
CCCCOc1ncnc2c1[nH]c1ccc(OC)cc12,0,0,0,-,0,0
COc1ccc(CN2CCN(S(=O)(=O)c3ccc(NC(C)=O)cc3)CC2)cc1,0,0,0,16µM,0,0
O=C1C=CC(=O)N1c1ccc(O)cc1,0,0,1.3µM,?,0,0
COC(=O)c1cccc(Cn2c(Cl)c(/C=N/NC(=O)c3ccco3)sc2=O)c1,0,0,40µM,?,0,0
O=C(NCCc1cccs1)c1ccc(Cn2c(SCc3ccc(F)cc3)nc3cccnc32)cc1,?,0,0,18.4µM,0,-
Cc1nc(-c2cccc(NC(=O)c3ccc(Br)o3)c2)cs1,0,0,0,0,0,0
CC(=O)c1ccc(OCc2cc(C(=O)N(C)Cc3ccccn3)no2)cc1,0,0,50µM,?,0,0
CC(=O)c1ccc(N2CCN(C(=O)CS(=O)(=O)c3cccc4nsnc34)CC2)cc1,0,0,0,-,0,-
CCCCc1ccc(NC(=O)COC(=O)c2ccccc2OCC(=O)Nc2ccc(Br)cc2)cc1,-,-,0,-,0,-
COc1ccc(S(=O)(=O)Nc2ccc(O)c(Sc3ncn[nH]3)c2)cc1,0,0,0,0,0,0
CCCN(Cc1cccs1)C(=O)Nc1cc(Cl)c(OC)cc1OC,0,0,0,0,0,-
N=C(N)SCc1ccccn1,0,0,0,0,0,0
Cc1ccc(NC(=O)C2CCCN(S(=O)(=O)c3cnc[nH]3)C2)cc1C (centres undefined),0,0,0,0,0,0
COc1ccccc1N1CCN(Cc2nc(-c3ccc(F)cc3)oc2C)CC1,0,0,0,?,0,0
O=[S+]([O-])(c1ccc(-c2ccccc2)cc1)N1CCN([S+](=O)([O-])c2ccc3c(c2)OCCO3)CC1,0,-,-,0,-,-
Cc1cc(NC(=O)CN(C)S(=O)(=O)c2ccc3c(c2)CCC(=O)N3)ccc1Br,0,0,0,?,0,-
COC(=O)C1(C)CCc2cc(OC)ccc2C1=O (centres undefined),0,0,0,0,0,0
Cc1ccc(C(=O)c2no[n+]([O-])c2C(=O)c2ccc(C)cc2)cc1,0,0,0.89µM,0,0,0
NC(=S)N/N=C/c1ccc(/C=N/NC(N)=S)cc1,0,0,0,0,0,0
O=C(C[n+]1cccc2cccc(O)c21)c1ccccc1,-,-,0,-,0,-
CC(C)CCN1C(=O)c2ccccc2CC1(C)C(=O)NC1CCCCC1 (centres undefined),0,-,0,0,0,-
SMILES,A549 tox,IDH1 R132H inh,rTrxR1 inhibitor,Nrf2 block,TrxR1 substrate,Mito fusion yeast
Nc1ncnc2c1ncn2COC(CO)CO,0,-,0,0,0,-
CCC(Oc1ccc(F)cc1)C(=O)Nc1c(C(=O)c2ccc(C)cc2)oc2ccccc12 (centres undefined),0,0,0,0,0,-
CCOC(=O)N1C(=O)[C@](CC)(c2ccccc2)N1C(=O)OCC,0,0,3.16µM,0,0,0
COc1ccc(CN(Cc2ccccc2)C(=O)c2ccccc2)cc1COc1ccc(NC(C)=O)cc1,0,-,-,23µM,-,-
CC(=O)N1c2ccc(S(=O)(=O)N3CCC(C(=O)Nc4ncccc4C)CC3)cc2CC1C (centres undefined),0,0,0,0,0,0
CC(=O)c1ccc(OCc2cc(C(=O)N(C)Cc3ccon3)no2)cc1,0,0,0,?,0,0
Cc1ccc(-c2c(C)n3c4c(=O)n(C)c(=O)n(C)c4nc3n2CCO)cc1,0,0,0,-,0,0
